The sample as a whole holds a higher share of hits than the screen did.
T cruzi growth-1: T. cruzi intracellular proliferation inhibitors, primary screen, cell-based, beta-gal Tulahuen parasites, NIH3T3 host, luminescence; T. cruzi beta-gal in NIH3T3, GalScreen luminescence, 90 h; inhibition, % at 8.34 µM; hit rate 5.9% among 77,000; AID 624255, 2012;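 active = mean inhibition above about 93%, with at least 55% of replicates each passing it, limit read from the data, passing the limit was not always enough; inconclusive = only one of those two conditions holds; inactive = neither condition holds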
C diff growth: C. difficile growth inhibitors, primary screen, HTS; Clostridium difficile clinical isolate growth, OD600, 24 h; active compounds read low; growth activity, negative = inhibition, % at 16 µg/mL (by protocol); hit rate 0.25% among 86,000; AID 1259249, 2017;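 active = mean growth activity at or below -80% and every replicate also at or below -80%; inconclusive = mean at or below -80% but some replicate above -80%; inactive = mean growth activity above -80%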;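 note: 0% = DMSO wells and -100% = levofloxacin 16 µg/mL wells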
T cruzi growth-2: T. cruzi intracellular proliferation inhibitors, confirmation, cell-based, NIH3T3 host, beta-gal parasite, luminescence, cherry-pick; T. cruzi beta-gal in NIH3T3, GalScreen luminescence, 90 h; shares compounds with T cruzi growth-1; inhibition, % at 8.35 µM; hit rate 72% among 5,600; AID 651739, 2012;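 active = mean replicate inhibition above about 95% and at least 55% of replicates individually reaching it, limit read from the data; inconclusive = only one of the two criteria is met; inactive = neither criterion is met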
T cruzi growth-3: inhibitors of intracellular T. cruzi replication, confirmation, NIH3T3 host cells, beta-gal parasites, cherry-pick, set 2; T. cruzi beta-gal in NIH3T3, GalScreen luminescence, 90 h; inhibition, % at 2.09 µM; AID 651740, 2012; shares compounds with T cruzi growth-1; hit rate 21% among 5,600;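 active = mean inhibition above about 95%, with at least 55% of replicates also reaching it, limit read from the data; inconclusive = meets just one of the two conditions; inactive = meets neither condition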;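 note: plate controls were neutral control median for no effect and positive control median for full effect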
3T3 cytotox: cytotoxicity in mouse NIH/3T3 fibroblasts, confirmation, cytotoxicity control for T. cruzi proliferation inhibitor project, cell-based, cherry-pick, single point; NIH/3T3 viability, CellTiter-Glo ATP luminescence, 90 h; cytotoxicity (signal decrease), % at 8.35 µM; shares compounds with T cruzi growth-1; hit rate 14% among 5,600;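 active = mean signal decrease across replicates above about 35% based on untreated-well scatter, with enough replicates individually passing, limit read from the data; inconclusive = no rule stated though some were filed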;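 note: 0% = median of neutral control wells and 100% = median of positive control wells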
3T3 cytotox 2: NIH/3T3 fibroblast cytotoxicity, confirmation, cytotoxicity control, cell-based, cherry-pick, single point, set 2; hit rate 56% among 5,600; inhibition, % at 24.9 µM; shares compounds with T cruzi growth-1; AID 651744, 2012; NIH/3T3 viability, CellTiter-Glo ATP luminescence, 90 h;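 active = mean loss of cell viability signal at or above a set limit, and enough replicates individually reaching it; inconclusive = meets only the mean limit or only the replicate share; inactive = meets neither condition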;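 note: 0% = median of neutral control wells and 100% = median of positive control wells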
Active calls of the source: *.

`C[C@H](CO)N1C[C@H](C)[C@@H](CN(C)Cc2cccnc2)Oc2cc(Br)ccc2S1(=O)=O` gave T cruzi growth-1 111*, C diff growth 0, T cruzi growth-2 93, T cruzi growth-3 67, 3T3 cytotox -5 and 3T3 cytotox 2 39*.
For COC(=O)c1c2oc(c1C(=O)OC)C(=O)N(C)Cc1cn(nn1)C[C@H](Cc1ccccc1)NC(=O)N[C@H](CO)CC2 the results were C diff growth -5.
O=C(NC1CCCCC1)N1CC(=O)N2[C@H](CO)[C@H](c3ccc(/C=C/c4ccccc4)cc3)[C@@H]2C1 was read as C diff growth 5.
Screening C[C@H](CO)N1C[C@H](C)[C@H](CN(C)S(=O)(=O)c2cccs2)OCCCC[C@H](C)Oc2ccc(NC(=O)Nc3ccc4c(c3)OCO4)cc2C1=O returned T cruzi growth-1 86*, C diff growth -4, T cruzi growth-2 106*, T cruzi growth-3 53, 3T3 cytotox 16 and 3T3 cytotox 2 27*.
For Cc1ccc(S(=O)(=O)N(C)C[C@H]2OCCCC[C@@H](C)Oc3ccc(NS(=O)(=O)c4cn(C)cn4)cc3C(=O)N([C@H](C)CO)C[C@H]2C)cc1 the results were T cruzi growth-1 43 and C diff growth 2.
`CC(C)C#Cc1cnc2c(c1)C(=O)N([C@@H](C)CO)C[C@@H](C)[C@H](CN(C)C(=O)Nc1ccccc1)O2` gave T cruzi growth-1 22 and C diff growth -6.
Screening O=C(C[C@@H]1C[C@@H]2c3cc(NS(=O)(=O)c4ccc(F)cc4)ccc3O[C@@H]2[C@H](CO)O1)NCCc1ccccc1 returned C diff growth -8.
`C[C@@H]1CCCCO[C@@H](CN(C)S(=O)(=O)c2cccs2)[C@@H](C)CN([C@@H](C)CO)C(=O)c2cc(NS(=O)(=O)c3ccccc3)ccc2O1` gave T cruzi growth-1 43 and C diff growth -1.
`C[C@@H]1CN([C@H](C)CO)C(=O)c2cc(/C=C/c3ccccc3)cnc2O[C@H]1CN(C)Cc1ccccc1F` gave T cruzi growth-1 87*, C diff growth 20, T cruzi growth-2 103*, T cruzi growth-3 inconclusive, 3T3 cytotox 10 and 3T3 cytotox 2 103*.
C[C@@H]1CCCCO[C@@H](CN(C)S(=O)(=O)c2cccs2)[C@H](C)CN([C@@H](C)CO)C(=O)c2cc(NC(=O)Nc3ccc(C(F)(F)F)cc3)ccc2O1 was read as T cruzi growth-1 100*, C diff growth -3, T cruzi growth-2 105*, T cruzi growth-3 114*, 3T3 cytotox 5 and 3T3 cytotox 2 -8.
Screening C[C@@H]1CN([C@H](C)CO)C(=O)c2cc(NS(=O)(=O)c3ccc(Cl)cc3)ccc2O[C@@H](C)CCCCO[C@@H]1CN(C)S(=O)(=O)c1cccs1 returned T cruzi growth-1 101*, C diff growth 10, T cruzi growth-2 116*, T cruzi growth-3 79, 3T3 cytotox -13 and 3T3 cytotox 2 12.
`COc1ccc(C#Cc2ccc3c(c2)O[C@H](CN(C)S(=O)(=O)c2ccccc2F)[C@@H](C)CN([C@H](C)CO)S3(=O)=O)cc1` gave C diff growth 3.
For CNC[C@@H]1Oc2cc(C#Cc3ccccc3OC)ccc2S(=O)(=O)N([C@@H](C)CO)C[C@H]1C the results were T cruzi growth-1 105*, C diff growth -4, T cruzi growth-2 104*, T cruzi growth-3 84, 3T3 cytotox 10 and 3T3 cytotox 2 104*.
Screening COc1ccc(NC(=O)N(C)C[C@@H]2Oc3c(NS(=O)(=O)c4c(C)noc4C)cccc3C(=O)N([C@@H](C)CO)C[C@@H]2C)cc1 returned T cruzi growth-1 35 and C diff growth -4.
For CCc1csc(N2[C@H](C#N)[C@H](c3ccc(C#Cc4ccc(F)cc4)cc3)[C@H]2CO)n1 the results were T cruzi growth-1 94 and C diff growth 18.
For C[C@@H]1CCCCO[C@@H](CN(C)C(=O)Nc2ccc3c(c2)OCO3)[C@H](C)CN([C@@H](C)CO)C(=O)c2cc(NC(=O)NC3CCCCC3)ccc2O1 the results were T cruzi growth-1 52 and C diff growth -7.
For CN(C)c1ccc2c(c1)[C@H]1C[C@@H](CC(=O)NCc3ccc(Oc4ccccc4)cc3)O[C@@H](CO)[C@H]1O2 the results were T cruzi growth-1 108*, C diff growth -3, T cruzi growth-2 48, T cruzi growth-3 22, 3T3 cytotox 3 and 3T3 cytotox 2 17.
`O=C(C[C@@H]1C[C@@H]2c3cc(NC(=O)Nc4ccc(C(F)(F)F)cc4)ccc3O[C@@H]2[C@H](CO)O1)NCc1cc(F)ccc1F` gave T cruzi growth-1 37 and C diff growth -15.
`Cn1cnc(S(=O)(=O)N2CCCCN3[C@H](CO)[C@@H](c4ccc(-c5ccccc5F)cc4)[C@@H]3C2)c1` gave T cruzi growth-1 49 and C diff growth -13.
C[C@H](CO)N1C[C@H](C)[C@H](CN(C)Cc2ccc(Cl)c(Cl)c2)Oc2c(NS(=O)(=O)c3cccs3)cccc2C1=O was read as T cruzi growth-1 -85 and C diff growth 6.
C[C@@H]1CCCCO[C@H](CN(C)C(=O)Cc2ccccc2)[C@H](C)CN([C@@H](C)CO)C(=O)c2cc(NC(=O)Cc3ccccc3)ccc2O1 was read as T cruzi growth-1 39 and C diff growth -8.
`C[C@@H]1CCCCO[C@@H](CN(C)Cc2ccc(C(F)(F)F)cc2)[C@H](C)CN([C@H](C)CO)C(=O)c2cc(NC(=O)Nc3ccc(C(F)(F)F)cc3)ccc2O1` gave T cruzi growth-1 82 and C diff growth 3.
O=C(Nc1ccc(C(F)(F)F)cc1)Nc1ccc2c(c1)[C@H]1C[C@H](CC(=O)N3CCc4ccccc4C3)O[C@H](CO)[C@H]1O2 was read as T cruzi growth-1 inconclusive, C diff growth 22, T cruzi growth-2 85, T cruzi growth-3 110*, 3T3 cytotox 54* and 3T3 cytotox 2 106*.
C[C@@H]1CN([C@@H](C)CO)C(=O)c2cc(C#CC3CCCCC3)cnc2O[C@H]1CN(C)S(=O)(=O)c1cccc(F)c1 was read as C diff growth 3.
O=C(NCC[C@H]1CC[C@@H](NS(=O)(=O)c2cccc(F)c2)[C@H](CO)O1)C1CCCCC1 was read as C diff growth 3.
`CCC(=O)NC[C@H]1[C@@H](c2ccc(C3=CCCC3)cc2)[C@H](CO)N1C(C)=O` gave T cruzi growth-1 101*, C diff growth 15, T cruzi growth-2 35, T cruzi growth-3 75, 3T3 cytotox 9 and 3T3 cytotox 2 26.
CNC(=O)C[C@@H]1CC[C@@H]2[C@H](COc3ccc(NC(=O)c4cccc(OC)c4)cc3C(=O)N2C)O1 was read as T cruzi growth-1 -8 and C diff growth 4.
For COc1ccc(NC(=O)N(C)C[C@H]2OCc3ccccc3-c3c(n(C)c4ccccc34)C(=O)N([C@H](C)CO)C[C@@H]2C)c(OC)c1 the results were T cruzi growth-1 30 and C diff growth 10.
